Laboratory results taken from PubChem BioAssay AID1986 (Sanford-Burnham Center for Chemical Genomics, 2009).
Among all 290,000 compounds or so, about 890 (0.31%) were called active. Cut-off read from the data, not from the text of the source: active = inhibition mostly above about 52% (no sharp cut-off); inactive = mostly below about 76%. The sample as a whole holds a higher share of actives than the screen did.

Assay: inhibitors of HIV fusion peptide binding, primary screen, biochemical, uHTS, fluorescence dequenching (AID 1986)
Conditions: cell-free peptide binding, 30 min, stronger effect = higher value
[1] = measured here: repeat confirmation average inhibition, at 18.6 µM

Compound	inhibition (at 20 µM)	inhibition [1] [%]
Oc1ccc2nnc3c(Br)cnn3c2c1	82.2% (active)	59.6
Cc1oc(-c2cc(F)ccc2F)nc1CN1CCN(C)C(=O)[C@@H]1C	1.3% (inactive)	
Cc1cc(-c2csc(N)n2)c(C)n1Cc1ccco1	46.3% (inactive)	
Cc1ccc(N2NC(=O)/C(=C/c3ccc(-c4ccc(Cl)c(C(=O)O)c4)o3)C2=O)cc1	29.4% (inactive)	
CCCCC[C@H](O)/C=C/[C@@H]1[C@@H](C/C=C\CCCC(=O)O)[C@H]2CO[C@@H]1C2	3.4% (inactive)	
COc1cccc(Nc2nc3ccccc3nc2NS(=O)(=O)c2cccs2)c1	69.4% (inactive)	30.8
COc1cc(/C=C2/SC(=S)N(Cc3ccccc3)C2=O)ccc1O	6% (inactive)	
Cc1nonc1NC(=O)CSc1cn[nH]n1	-0.1% (inactive)	
COc1ccc(C(=O)c2cc3cccc(OC)c3o2)cc1	-1% (inactive)	
S=c1[nH]nc(-c2ccco2)n1/N=C/C=C/c1ccccc1	3.2% (inactive)	
CCCN(C(=O)CN1C(=O)NC2(CCCCCC2)C1=O)C1CCS(=O)(=O)C1 (stereo not drawn)	0.3% (inactive)	
Cc1ccc(NC(=O)c2ccc(NCCc3ccccc3)c([N+](=O)[O-])c2)cc1F	2.5% (inactive)	
COc1ccc(CC(=O)Nc2c3c(nn2-c2cccc(Cl)c2)CS(=O)(=O)C3)cc1	-2% (inactive)	
O=C(O)CC/C(=C\c1ccc(Cl)c([N+](=O)[O-])c1)c1nc2ccccc2s1	13.2% (inactive)	
N#C/C=C(/N)N1CCN(c2ccc(Cl)c(Cl)c2)CC1	-2.3% (inactive)	
CCn1cc(C(=O)NCCc2ccccc2C)c(=O)c2ccc(C)nc21	-1.3% (inactive)	
CSc1nc(-c2ccco2)cc(-c2ccccc2)c1C#N	-1.1% (inactive)	
Cc1cc(C)n2nc(C(F)(F)F)c(-c3ccccc3)c2n1	0.5% (inactive)	
COC(=O)c1ccc2c(c1)C(C)(C)C(/C=C/c1ccc(OC)c(OC)c1OC)=[N+]2C	10.3% (inactive)	
Cc1ccccc1N=Cc1cccc(O)c1O	64.9% (active)	
Cc1ccc(CN(C(=O)Cn2nnc3ccccc32)C(C(=O)NCc2ccco2)c2ccc(C)o2)cc1 (stereo not drawn)	0.4% (inactive)	
Cc1[nH]n(-c2ncc(-c3ccccc3)s2)c(=O)c1C(c1ccc(Cl)cc1)C(C#N)C#N (stereo not drawn)	70.8% (active)	

Compound	inhibition (at 20 µM)	inhibition [1] [%]
CCn1c(C)c(C(C)=O)c(N2CCN(c3ccccn3)CC2)nc1=S	6.8% (inactive)	
Cc1ccc(NC(=O)CN2C(=O)S/C(=C\c3ccc(-c4cccc(C(=O)O)c4C)o3)C2=O)cc1	63.2% (active)	
CCCCC[C@H](O)/C=C/[C@H]1C=CC(=O)[C@@H]1C/C=C\CCCC(=O)O	52.4% (active)	
Cc1cc(C)n2nc(C(=O)N/N=C/c3ccco3)nc2n1	-0.3% (inactive)	
O=C(CCN1C(=O)/C(=C\c2ccco2)SC1=S)Nc1ccc(C(=O)O)c(O)c1	75.4% (active)	
Cc1ccc(S(=O)(=O)/N=C2/NC(=O)/C(=C/c3ccc(Br)o3)S2)cc1	53.6% (active)	
Cn1c(=O)c2[nH]c(Nc3ccccc3)nc2n(C)c1=O	-0.7% (inactive)	
N#C/C(=C/c1ccc(N2CCOCC2)o1)c1nc2ccccc2[nH]1	52.1% (active)	
O=C(O)c1cccc(NC(=S)N/N=C/c2cccc(O)c2)c1	1.3% (inactive)	
Cc1c(C(=O)O)sc2nc(/C=C/c3cccc(O)c3)[nH]c(=O)c12	5.5% (inactive)	
CCN(CC)Cc1c(O)ccc2c1O/C(=C\C=C\c1ccccc1)C2=O	116% (active)	143
O=C(O)CCCCCN1C(=O)/C(=C\c2ccncc2)SC1=S	6.4% (inactive)	
Cc1ccc(-c2c(C#N)c(N)n(-c3ccc(C)cc3)c(=O)c2C#N)cc1	3.9% (inactive)	
Cc1ccc(C(C(=O)NC2CCCCC2)N(Cc2ccco2)C(=O)Cn2cnc3ccccc32)cc1 (stereo not drawn)	-1.8% (inactive)	
CCSC1=N/C(=C\c2ccc3c(c2)OCO3)C(=O)S1	9.4% (inactive)	
CC(C)=C1C(=O)NN(c2ccc(F)c(Cl)c2)C1=O	32.6% (inactive)	
Cc1ccc(-c2nc3sc(C#N)c(N)n3c(=O)c2C#N)cc1	59.9% (active)	52.2
CC(C(=O)Nc1ccc(C(=O)O)c(O)c1)N1C(=O)/C(=C\c2ccco2)SC1=S (stereo not drawn)	78.3% (active)	
CC(C)c1ccc(S(=O)(=O)/N=C2\C=C(NS(=O)(=O)c3ccccc3)C(=O)c3ccccc32)cc1	74.7% (active)	
Cc1ccc(NC(=O)CSCc2cc(=O)n3cc(C)sc3n2)c(C)c1	0% (inactive)	
CCOc1ccc2nc(NC(=O)C34CC5CC(CC(NC(C)=O)(C5)C3)C4)sc2c1	-1.2% (inactive)	
COc1cccc(-c2nc(Cc3ccc(OC)c(OC)c3)no2)c1	2.1% (inactive)	

Compound	inhibition (at 20 µM)	inhibition [1] [%]
O=C1/C(=C\c2ccc(Br)o2)Cc2ccccc21	21.7% (inactive)	
COCCn1c(SCc2cc(C(C)=O)ccc2OC)nc2cc(Cl)ccc2c1=O	-2.4% (inactive)	
O=C(N/N=C/c1ccc([N+](=O)[O-])o1)c1cn(-c2ccccc2)nc1-c1ccccc1	65.8% (inactive)	-1.2
N=C1/C(=C\c2coc3ccccc3c2=O)C(=O)N=C2SC=CN12	146% (inactive)	
Cc1cccn2c(=O)c3cc(C(=O)NCc4cccnc4)c(=N)n(C)c3nc12	-1.4% (inactive)	
Cc1cccc(NC(=O)c2ccc(NCCc3ccccc3)c([N+](=O)[O-])c2)c1	96.9% (active)	58.9
O=C(CCCCCN1C(=O)c2ccccc2C1=O)Nc1ccc(C(=O)O)cc1	-1% (inactive)	
O=C1NN(c2ccccc2)C(=O)/C1=C/c1ccc(Sc2ccc(Cl)cc2)o1	17.5% (inactive)	
CCOC(=O)c1ccc(NC(=O)c2ccc(CN3CCOCC3)cc2)cc1	-0.8% (inactive)	
Cc1[nH]n(-c2ncc(-c3ccccc3)s2)c(=O)c1C(c1ccc(Br)cc1)C(C#N)C#N (stereo not drawn)	57.3% (inactive)	40.9
CC(=O)Nc1ccc(S(=O)(=O)Nc2nc3ccccc3nc2Nc2ccc(S(N)(=O)=O)cc2)cc1	37.9% (inactive)	
N=C1/C(=C\c2coc3ccc(O)cc3c2=O)C(=O)N=C2SC=CN12	150% (inactive)	
Cc1ccc(CSc2nnc(SCC(=O)N/N=C/C=C/c3ccco3)s2)cc1	46.7% (inactive)	
O=C(O)c1ccc(COc2ccccc2/C=C2/NC(=O)N(c3cccc(Cl)c3)C2=O)cc1	53.3% (active)	
COc1ccc(-c2cc(C(=O)Nc3ccc(S(=O)(=O)Nc4onc(C)c4C)cc3)c3ccccc3n2)cc1	64.1% (inactive)	40.8
Cc1nc2c(C(=O)NCCc3ccccc3)c[nH]n2c(=O)c1Cl	5.3% (inactive)	
CCN(CC)C(=O)CSc1nc(O)c(Cc2ccc(OC)cc2)c(=O)[nH]1	0.3% (inactive)	
Cc1ccccc1NC(=O)CN1C(=O)S/C(=C\c2ccc(-c3cc(C(=O)O)ccc3C)o2)C1=O	69.3% (inactive)	19.9
CN(C)CCCNS(=O)(=O)c1ccc(N2CCC(c3ccc(Cl)cc3)=N2)cc1	-4.9% (inactive)	
CCOC(=O)c1sc(=S)n(C)c1NC(=O)c1cccc(Br)c1	-0.1% (inactive)	
CCOc1ccc(NC(=O)CSc2nc3ccsc3c(=O)n2CCC(=O)O)cc1	2.5% (inactive)	
CC(C)CC1=C/C(=C/c2ccc(-c3ccccc3)o2)C(=O)O1	51.7% (active)	

Compound	inhibition (at 20 µM)	inhibition [1] [%]
O=C(O)CC(C(=O)O)N1C(=O)/C(=C/c2ccc(-c3nc4ccccc4s3)o2)SC1=S (stereo not drawn)	99% (active)	66.9
O=C1/C(=C/c2ccc(N3CCOCC3)o2)SC(=Nc2ccccc2)N1CCc1c[nH]c2ccccc12	37.2% (inactive)	
CCOCCCNC(=O)/C(C#N)=C/c1ccc(C)o1	-0.3% (inactive)	
CCOC(=O)/C(C#N)=N/Nc1ccc(S(=O)(=O)N2CCc3ccccc32)cc1	5.4% (inactive)	
O=C1NC(=S)N(C(=O)c2ccc(F)cc2)/C1=C/c1ccccc1	79% (inactive)	19.2
O=C(O)c1ccccc1N/N=C/c1c(Sc2nnnn2-c2ccccc2)nc2ccccn2c1=O	80.8% (active)	54.8
COc1cc(/C=C2/C(=N)N3C(=NC2=O)SN=C3S(=O)(=O)C(C)C)ccc1OC(=O)c1ccco1	37.9% (inactive)	
CN(C)[C@@H]1C(=O)C(C(N)=O)=C(O)[C@@]2(O)C(=O)C3=C(O)c4c(O)ccc(Cl)c4[C@@H](O)[C@H]3C[C@@H]12	58.4% (active)	
Cc1cc(S(=O)(=O)N2CCN(c3ccccn3)CC2)c(C)cc1Cl	-0.6% (inactive)	
COc1ccc(NS(=O)(=O)c2cccc(NC(=O)NC3CCCCC3)c2)cc1	2% (inactive)	
COc1ccc2c(Cl)c(C(=O)NN)sc2c1	1.3% (inactive)	
Cn1cccc1/C=C1\SC(=S)N(NC(=O)c2cccc(Cl)c2)C1=O	25.6% (inactive)	
Cc1ccsc1/C=N/NC(=O)c1ccccn1	-0.7% (inactive)	
O=C(Nc1c2c(nn1-c1ccc([N+](=O)[O-])cc1)CS(=O)(=O)C2)C1CC1	0.9% (inactive)	
O=C(Nc1cccc2ncccc12)c1ccc(F)cc1	2.1% (inactive)	
CCC1=NN2C(=N)/C(=C\c3cccn3-c3c(C)cccc3C)C(=O)N=C2S1	25.7% (inactive)	
Cc1ccc(N=Cc2sc(O)c3ccccc23)cc1	101% (active)	104
N#Cc1c(-c2ccccc2Cl)noc1/C=C/Nc1ccc(C(=O)O)cc1	53.5% (inactive)	3.7
COc1c(Br)cc(/C=N/n2c(-c3ccccc3)n[nH]c2=S)c(O)c1Br	44.2% (inactive)	
COc1ccc(-c2csc(/C(C#N)=C\c3ccc(O)c([N+](=O)[O-])c3)n2)cc1OC	62.9% (inactive)	9.1
COc1cccc(C2C3CN(C)CC=C3C(C#N)=C(N)C2(C#N)C#N)c1OC (stereo not drawn)	149% (inactive)	
CC(C)C[C@@H](COc1ccccc1)N1CCN(C)CCC1=O	1.1% (inactive)	
